# Source: PMC7862700, “An all-to-all approach to the identification of sequence-specific readers for epigenetic DNA modifications on cytosine”
# Legend:
# Assay in all cases: DAPPL (digital affinity profiling via proximity ligation, sequencing); 10 mM Tris-HCl pH 7.5, 50 mM NaCl, 1 mM DTT, 4% glycerol, room temperature, 30 min; GST-TFs on glutathione beads, 16-mer random dsDNA library, 0.1% formaldehyde crosslink after washing; high values mean tight binding
# FEV = molecular target: T1, FEV (Homo sapiens, UniProt Q99581 1-238); details: protein: recombinant; tags: N-terminal GST; dsDNA, one strand shown
# T1 sequence: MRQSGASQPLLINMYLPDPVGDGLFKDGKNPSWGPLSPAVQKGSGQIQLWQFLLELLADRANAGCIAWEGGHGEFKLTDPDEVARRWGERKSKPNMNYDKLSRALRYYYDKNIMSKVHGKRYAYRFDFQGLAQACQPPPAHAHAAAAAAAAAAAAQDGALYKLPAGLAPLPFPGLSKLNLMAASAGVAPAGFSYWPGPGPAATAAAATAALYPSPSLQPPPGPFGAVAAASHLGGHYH
# Procedure, shortened: (§1)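 After expression in yeast as GST fusions, human transcription factors were bound to glutathione beads, DNA-barcoded and mixed with a tag-only sample. The pools were incubated with 200 nmole of a 16-mer random double-stranded DNA library in Tris/NaCl/DTT/glycerol buffer (30 min, room temperature), washed and crosslinked with 0.1% formaldehyde. Proximity ligation with BsaI/T4 ligase ran for 1 h at 37 °C, before PCR amplification and sequencing on an Illumina NextSeq500. Binding signal is a hexamer's read frequency for a factor divided by its frequency for the tag-only sample.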
# ETV5 = ETV5 (Homo sapiens, UniProt P41161 1-510); details: protein: recombinant; tags: N-terminal GST; dsDNA, one strand shown
# Procedure, shortened: as §1
# HSF1 = HSF1 (Homo sapiens, UniProt Q00613 1-529); details: protein: recombinant; tags: N-terminal GST; chain copies: 3; dsDNA, one strand shown
# Procedure, shortened: as §1
# SPIC = molecular target: T2, SPIC (Homo sapiens, UniProt Q8N5J4 1-248); details: protein: recombinant; tags: N-terminal GST; dsDNA, one strand shown
# T2 sequence: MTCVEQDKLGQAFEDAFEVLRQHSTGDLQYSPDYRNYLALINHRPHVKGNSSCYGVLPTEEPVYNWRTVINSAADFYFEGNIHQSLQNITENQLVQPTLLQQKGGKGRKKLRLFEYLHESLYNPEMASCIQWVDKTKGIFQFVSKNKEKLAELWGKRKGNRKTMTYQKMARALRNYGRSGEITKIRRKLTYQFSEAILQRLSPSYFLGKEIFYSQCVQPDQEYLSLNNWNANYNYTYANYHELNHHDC
# Procedure, shortened: as §1
# ELF4 = ELF4 (Homo sapiens, UniProt Q99607 1-663); details: protein: recombinant; tags: N-terminal GST; dsDNA, one strand shown
# Procedure, shortened: as §1
# ELK4 = molecular target: T3, ELK4 (Homo sapiens, UniProt P28324-2 1-405); details: protein: recombinant; tags: N-terminal GST; dsDNA, one strand shown
# T3 sequence: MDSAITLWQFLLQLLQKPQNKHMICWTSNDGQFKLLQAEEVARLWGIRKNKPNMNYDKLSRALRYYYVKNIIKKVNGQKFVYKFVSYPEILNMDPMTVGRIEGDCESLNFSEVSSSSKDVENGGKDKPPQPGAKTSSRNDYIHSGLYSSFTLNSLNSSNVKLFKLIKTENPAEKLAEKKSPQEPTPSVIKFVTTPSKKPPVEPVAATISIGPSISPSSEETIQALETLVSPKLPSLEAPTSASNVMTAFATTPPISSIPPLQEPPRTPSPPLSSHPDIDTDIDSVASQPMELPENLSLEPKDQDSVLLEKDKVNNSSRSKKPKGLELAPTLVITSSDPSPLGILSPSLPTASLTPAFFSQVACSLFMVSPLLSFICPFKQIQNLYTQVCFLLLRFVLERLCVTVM
# Procedure, shortened: as §1
# ETV2 = molecular target: T4, ETV2 (Homo sapiens, UniProt O00321 1-342); details: protein: recombinant; tags: N-terminal GST; dsDNA, one strand shown
# T4 sequence: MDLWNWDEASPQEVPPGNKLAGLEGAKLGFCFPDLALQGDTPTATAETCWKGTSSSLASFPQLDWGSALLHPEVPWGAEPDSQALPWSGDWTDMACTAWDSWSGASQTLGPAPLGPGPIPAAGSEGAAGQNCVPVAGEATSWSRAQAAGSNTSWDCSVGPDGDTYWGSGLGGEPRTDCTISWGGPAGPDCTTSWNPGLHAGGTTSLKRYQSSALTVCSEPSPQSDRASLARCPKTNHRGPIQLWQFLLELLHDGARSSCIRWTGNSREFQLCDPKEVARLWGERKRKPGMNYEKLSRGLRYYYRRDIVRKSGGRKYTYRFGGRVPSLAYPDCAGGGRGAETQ
# Procedure, shortened: as §1
# ELF3 = molecular target: T5, ELF3 (Homo sapiens, UniProt P78545 1-371); details: protein: recombinant; tags: N-terminal GST; dsDNA, one strand shown
# T5 sequence: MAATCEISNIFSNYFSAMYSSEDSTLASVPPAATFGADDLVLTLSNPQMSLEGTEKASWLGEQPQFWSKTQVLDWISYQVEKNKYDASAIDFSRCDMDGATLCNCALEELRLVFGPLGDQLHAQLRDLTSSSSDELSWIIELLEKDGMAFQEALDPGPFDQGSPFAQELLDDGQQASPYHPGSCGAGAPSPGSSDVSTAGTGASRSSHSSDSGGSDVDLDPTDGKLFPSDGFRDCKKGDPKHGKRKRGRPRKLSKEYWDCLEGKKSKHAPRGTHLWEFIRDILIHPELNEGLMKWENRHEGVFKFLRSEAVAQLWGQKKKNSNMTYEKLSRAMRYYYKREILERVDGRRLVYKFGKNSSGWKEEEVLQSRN
# Procedure, shortened: as §1
# CRX = CRX (Homo sapiens, UniProt O43186 1-299); details: protein: recombinant; tags: N-terminal GST; dsDNA, one strand shown
# Procedure, shortened: as §1
# HSF1, sequence (Q00613 whole entry): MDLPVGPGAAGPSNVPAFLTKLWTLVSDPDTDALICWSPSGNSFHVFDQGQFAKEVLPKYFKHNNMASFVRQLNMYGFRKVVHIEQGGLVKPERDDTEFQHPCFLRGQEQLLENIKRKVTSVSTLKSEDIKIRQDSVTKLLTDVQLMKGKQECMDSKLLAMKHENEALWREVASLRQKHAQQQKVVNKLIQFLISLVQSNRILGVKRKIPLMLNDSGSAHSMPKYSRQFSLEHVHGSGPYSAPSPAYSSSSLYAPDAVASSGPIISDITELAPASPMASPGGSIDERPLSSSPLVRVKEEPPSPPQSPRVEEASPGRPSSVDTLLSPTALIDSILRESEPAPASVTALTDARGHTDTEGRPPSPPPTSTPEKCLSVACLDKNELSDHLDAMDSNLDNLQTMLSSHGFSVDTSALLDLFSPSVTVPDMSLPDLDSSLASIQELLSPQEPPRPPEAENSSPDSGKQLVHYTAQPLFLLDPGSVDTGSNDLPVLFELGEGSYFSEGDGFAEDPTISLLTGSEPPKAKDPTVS
# ETV5, sequence (P41161 whole entry): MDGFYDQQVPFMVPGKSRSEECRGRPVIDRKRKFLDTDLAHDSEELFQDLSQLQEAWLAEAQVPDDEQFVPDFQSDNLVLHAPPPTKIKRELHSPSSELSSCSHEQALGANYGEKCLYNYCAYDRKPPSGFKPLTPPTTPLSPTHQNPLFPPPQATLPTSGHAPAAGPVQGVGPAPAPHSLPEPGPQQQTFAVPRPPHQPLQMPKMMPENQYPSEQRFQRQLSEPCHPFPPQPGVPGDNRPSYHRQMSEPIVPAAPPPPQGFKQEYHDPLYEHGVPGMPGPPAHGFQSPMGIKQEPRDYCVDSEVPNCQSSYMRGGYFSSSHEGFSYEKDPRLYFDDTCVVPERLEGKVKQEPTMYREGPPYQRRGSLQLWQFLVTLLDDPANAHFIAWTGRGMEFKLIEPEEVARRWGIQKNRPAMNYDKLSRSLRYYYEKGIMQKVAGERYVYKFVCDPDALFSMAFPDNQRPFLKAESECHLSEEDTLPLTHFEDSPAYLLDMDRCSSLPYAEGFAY
# CRX, sequence (O43186 whole entry): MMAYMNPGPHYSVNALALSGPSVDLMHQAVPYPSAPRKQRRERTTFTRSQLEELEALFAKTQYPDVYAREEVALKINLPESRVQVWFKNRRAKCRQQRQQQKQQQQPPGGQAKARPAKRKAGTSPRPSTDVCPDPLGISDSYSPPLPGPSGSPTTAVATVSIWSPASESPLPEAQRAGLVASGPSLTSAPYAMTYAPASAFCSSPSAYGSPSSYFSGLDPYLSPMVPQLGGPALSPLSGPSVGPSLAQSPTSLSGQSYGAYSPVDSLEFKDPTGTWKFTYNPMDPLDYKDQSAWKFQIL
# ELF4, sequence (Q99607 whole entry): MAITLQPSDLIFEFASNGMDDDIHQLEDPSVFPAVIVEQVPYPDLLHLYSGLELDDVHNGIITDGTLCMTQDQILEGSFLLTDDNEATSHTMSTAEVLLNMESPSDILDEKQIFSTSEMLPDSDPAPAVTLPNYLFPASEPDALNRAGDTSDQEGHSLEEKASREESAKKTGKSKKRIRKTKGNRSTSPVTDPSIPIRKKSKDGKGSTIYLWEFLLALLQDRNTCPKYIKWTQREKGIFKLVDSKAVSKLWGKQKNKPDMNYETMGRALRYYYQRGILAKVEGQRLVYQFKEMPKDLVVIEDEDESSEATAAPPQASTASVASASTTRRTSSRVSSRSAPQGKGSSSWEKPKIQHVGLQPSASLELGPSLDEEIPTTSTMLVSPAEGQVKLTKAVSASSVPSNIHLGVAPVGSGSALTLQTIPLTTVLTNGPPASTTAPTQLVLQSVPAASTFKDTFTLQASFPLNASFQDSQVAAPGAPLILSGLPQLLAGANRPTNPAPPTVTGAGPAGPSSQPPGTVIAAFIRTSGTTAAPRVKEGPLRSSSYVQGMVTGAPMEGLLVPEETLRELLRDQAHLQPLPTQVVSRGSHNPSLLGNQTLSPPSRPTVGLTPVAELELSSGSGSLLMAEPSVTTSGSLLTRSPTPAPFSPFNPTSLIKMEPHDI
sequence,measurement,setting,value
TACCTC,binding signal,FEV,"1.22 fold enrichment (6-mer frequency, TF over GST control)"
same,binding signal,ETV5,"1.14 fold enrichment (6-mer frequency, TF over GST control)"
same,binding signal,HSF1,"1.07 fold enrichment (6-mer frequency, TF over GST control)"
same,binding signal,SPIC,"1.4 fold enrichment (6-mer frequency, TF over GST control)"
same,binding signal,ELF4,"1.21 fold enrichment (6-mer frequency, TF over GST control)"
same,binding signal,ELK4,"1.36 fold enrichment (6-mer frequency, TF over GST control)"
same,binding signal,ETV2,"1.24 fold enrichment (6-mer frequency, TF over GST control)"
same,binding signal,ELF3,"1.27 fold enrichment (6-mer frequency, TF over GST control)"
same,binding signal,CRX,"1.19 fold enrichment (6-mer frequency, TF over GST control)"
